# Assay outcomes as filed in PubChem.
# This is a sample that favours compounds with a hit; in the whole collection about 3.7% have one here.
# Nrf2 ARE act – Nrf2 pathway activation; AREc32 ARE-luciferase reporter (MCF7-derived line), luminescence, 24 h; Potency, µM (top dose mostly 46.1 µM), without a hit: top-dose activation, usual class: activators; 410,000 compounds, 0.31% hits; AID 624171; further: % of control where 0% means no effect; nearly all actives have a fitted effect of over 65% in size
#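 Steps: seed AREc32_Fluc cells (1000/well, 5% FBS OPTI-MEM); incubate overnight at 37 deg C; add 23 nL compound; incubate 24 hr; add Steady-Glo; hold 30 min RT; read luminescence.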
# A549 tox – A549 cytotoxicity, counter-screen for Nrf2 inhibitors. A549 ARE-Fluc cells, CellTiter-Fluor viability, 18-24 h. Potency, µM (highest dose often 46 µM), without a hit: at the top dose activity change, negative = cytotoxicity, hits mostly inhibitors. 390,000 compounds, 0.16% hits. AID 504648; further: on the % scale 0 is the no-effect control and ±100 the full control effect
#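 A549 ARE_Fluc cells in 5% FBS OPTI-MEM were exposed to compounds in concentration-response for 18-24 h at 37 deg C. Viability was read by CellTiter-Fluor fluorescence (Ex 405/Em 525) after 30 min, before the luciferase read.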
# ELG1 repair inh – ELG1-dependent DNA repair inhibition; HEK293T ELG1-luciferase reporter, luminescence, 16 h; DNA damage induced by 5-fluorouridine; Potency, µM (series often up to 46.1 µM), for inactives: at the top dose activity change, negative = inhibition, actives largely listed as inhibitors; 330,000 compounds, 2.3% hits; AID 504467; further: on the % scale 0 is the no-effect control and ±100 the full control effect; nearly all actives have a fitted effect of over 55% in size
#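 HEK293T cells expressing luciferase-tagged ELG1 (2,000/well) received 5-Fluorouridine plus compound or DMSO for 16 hr at 37 °C. Luciferase was read by ONE-Glo luminescence after 30 min at room temperature.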
# Nrf2 inh – blocks Nrf2 signaling | A549 ARE-Fluc reporter, luciferase luminescence, 18-24 h | Potency, µM (series often up to 46 µM), for the others: at the highest dose activity change, negative = inhibition, hits mostly inhibitors | 360,000 compounds, 2.1% hits | AID 504444; further: on the % scale 0 is the no-effect control and ±100 the full control effect; nearly all actives have a fitted effect of over 60% in size
#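 In this cell-based qHTS, ARE-driven firefly luciferase in A549 cells reports Nrf2 activity; the luminescent signal after BugLite lysis is the measured value, with a prior CellTiter-Fluor read for cell health.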
# An asterisk follows results filed as active; ? = inconclusive; / = no result shown; [ ] = another dose, or the depositor's remark. The call rests on the fitted dose curve; in most records, active means well fitted curve in the direction sought with a large enough effect; inconclusive means small, poorly fitted or top-dose-only effect, or another doubt; inactive means no such curve, though single readings can be large; an effect the other way counts as inactive or inconclusive. Potency means the concentration at half of the fitted maximal effect.
SMILES,Nrf2 ARE act,A549 tox,ELG1 repair inh,Nrf2 inh
CN1CCN(S(=O)(=O)c2cccc(C(=O)Nc3cc(Cl)ccc3N3CCOCC3)c2)CC1,0%,0%,1%,0%
O=C(NC(=S)Nn1cnc2c(cnn2-c2ccccc2)c1=O)c1ccccc1,4%,-14%,11%,-9%
CC(=O)c1cccc(NC(=O)CN2CCc3cc4c(cc3C2C)OCCCO4)c1 (configuration not stated),0%,2%,12µM*,?
CC1=C(C(=O)Nc2ccc(Cl)cc2)C(c2ccccc2)n2ncc(C(=O)Nc3ccccc3)c2N1 (configuration not stated),4%,-24%,/,16µM*
COc1cc2c(cc1OC)CN(C(=O)CCOc1ccccc1C)CC2,0%,?,?,-12%
CC1CCC2(CC1)NC(=O)N(CC(=O)Nc1ccc(N3CCCCC3)cc1)C2=O (configuration not stated),-1%,/,/,/
O=S(=O)(c1ccccc1)c1nnn2c1nc(NC1CCN(Cc3ccccc3)CC1)c1ccccc12,0%,?,?,?
O=C(Cc1cccs1)N1CCN(c2nc(-c3ccc(Cl)cc3)cs2)CC1,4%,-29%,?,18µM*
O=C1c2cccc(OCC(=O)N3CCCc4ccccc43)c2CCN1Cc1ccc(F)cc1,1%,-2%,23µM*,-24%
CC(=O)Nc1ccc(Sc2ccc([N+](=O)[O-])o2)cc1,?,-11%,/,11%
O=C(c1ccc(Oc2ccc([N+](=O)[O-])cc2)cc1)N1CCCCCC1,0%[9.22 µM],-10%,?,5.8µM*
CCOc1ccc(S(=O)(=O)N(C)c2ccc(OCC(=O)NCC3CCCO3)cc2)cc1 (configuration not stated),-1%,-5%,-4%,?
Cc1nn(-c2ccccn2)c2c1C(c1ccsc1)C1=C(CCCC1=O)N2 (configuration not stated),2%,-12%,?,?
CN1/C(=C\C=C2/SC(=S)NC2=O)C(C)(C)c2ccccc21,5%,15µM*,?,?
O=C1NC[C@H](c2ccccc2)OC(=O)[C@H](Cc2ccc(F)cc2)C/C=C\C[C@@H]1CC(=O)N(CCO)Cc1ccccc1,-1%,-10%,?,?
O=C(Nc1cccc(F)c1)c1ccco1,10µM*,-3%,?,9%
CC(C)C(=O)c1cc2c(cc1NC(=O)c1ccccc1)OCCO2,0%,?,0%,?
COc1cc(Nc2nc3ccccc3nc2NS(=O)(=O)c2ccc([N+](=O)[O-])cc2)cc(OC)c1OC,0%,10%,16µM*,?
Cc1oc2ccc(O)cc2c1C(=O)c1ccc(F)cc1,5%,0%,/,9%
COc1ccc(-n2cc(-c3ccc4c(c3)OCO4)n(CC(=O)Nc3cc(Cl)ccc3C)c2=O)cc1,4%,-19%,/,?
Cc1ccc(-c2nn3c(C)nnc3s2)cc1NC(=O)c1ccc(-c2cccc(Cl)c2)o1,0%,-13%,18µM*,15µM*
CC1CCCN(C(=O)c2ccc(OC3CCN(CCc4ccccc4)CC3)cc2)C1 (configuration not stated),0%,1%,-4%,16µM*
CN(CC(=O)NCCc1ccc(S(N)(=O)=O)cc1)Cc1c(F)cccc1Cl,-1%,4%,-5%,-5%
O=C(CSc1nnc(-c2cccs2)n1Cc1ccco1)Nc1ccc2c(c1)OCO2,0%,-2%,15µM*,2%
O=c1cc(-c2ccccc2)nc2c(Cl)cc(Cl)cn12,4µM*,/,/,/
SMILES,Nrf2 ARE act,A549 tox,ELG1 repair inh,Nrf2 inh
NC(=O)c1ccccc1NC(=O)c1cc(S(=O)(=O)N2CCCCC2)ccc1N1CCOCC1,4%,1%,-23%,-8%
COc1ccc(Cl)cc1CNCCSc1nnnn1-c1ccccc1,7%,1%,/,7%
COC(=O)c1c(-c2ccc(Cl)cc2)noc1N1CCN(c2ccc(OC)cc2)CC1,1%,5%,/,/
O=C(NCCCN1CCN(c2cccc(Cl)c2)CC1)Nc1ccccc1C(F)(F)F,0%,-9%,/,10%
CCOCCCn1c(C)nc2c(c1=O)c1nc3ccccc3nc1n2CCC1=CCCCC1,0%,?,?,13µM*
O=c1c2ccccc2nc(/C=C/c2ccccc2)n1CCc1ccccc1,-1%,2%,21µM*,1%
C[n+]1ccccc1/C=C1\Sc2ccccc2N1CCO,4%,-20%,-2%,16µM*
O=C(c1cccc(S(=O)(=O)Nc2ccc(F)cc2)c1)N1CCC1,-1%,0%,4%,-6%
